Bioassay records deposited in PubChem BioAssay by National Center for Advancing Translational Sciences (NCATS).
Sampled rows, rich in hits. Any-hit rate of the full collection: about 21%.
Pf growth 48h: Primary qHTS for delayed death inhibitors of the malarial parasite plastid, 48 hour incubation. P. falciparum luciferase growth in erythrocytes, 48 h. Potency, µM (titrated, usually from 28.7 µM), for inactives: at the top dose activity change, negative = inhibition, most hits filed as inhibitors. actives 5.9% (n = 310,000). AID 504832, 2011; also: potency is read from the fitted curve at half-maximal effect; % is scaled to controls: 0 for no effect and ±100 for the full control effect
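Luciferase-expressing parasites in RBCs, 2% Hct / 0.1% parasitemia final; RPMI 1640 + 0.5% Albumax; 37 C, 5% CO2, one generation; luminescence read-out, lower signal = inhibition.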
CHX counter: Cycloheximide Counterscreen for Small Molecule Inhibitors of Shiga Toxin. AID 2314, 2010. cell reporter, cycloheximide protein synthesis inhibition counterscreen. actives 12% (n = 300,000). max response, %; in the data active = max response mostly above about 13%, no sharp cut-off; inactive = mostly below about 14%; also: read at 38.3 µM for the half of the compounds with a filed dose; 0% is about no effect
HCV inh: qHTS Assay for Inhibitors of Hepatitis C Virus (HCV); Huh7.5.1 HCVcc-Cre infection, luciferase reporter, 44 h; Potency, µM (doses to about 41.8 µM), for the others: top-dose activity change, negative = inhibition, actives largely listed as inhibitors; actives 3.4% (n = 340,000); also: potency is read from the fitted curve at half-maximal effect; % is scaled to controls: 0 for no effect and ±100 for the full control effect
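Cells seeded at 1,000/well and cultured 4 h, then compounds added followed by HCVcc-Cre virus (~0.5 moi). After 44 h further culture, luciferase substrate was added, plates held 15 min at room temperature, and luminescence read for 15 sec.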
Pf growth 96h: Primary qHTS for delayed death inhibitors of the malarial parasite plastid, 96 hour incubation; P. falciparum luciferase reporter growth, 96 h; AID 504834, 2011; actives 6.9% (n = 320,000); Potency, µM (highest dose often 28.7 µM), without a hit: top-dose activity change, negative = inhibition, most hits filed as inhibitors; also: potency is read from the fitted curve at half-maximal effect; % is scaled to controls: 0 for no effect and ±100 for the full control effect
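Plates of compound plus infected erythrocytes (2% hematocrit, 0.05% parasitemia final) incubate 96 hours, 37 C, 5% CO2. Detection reagent added; reduced luminescence from the parasites' luciferase reporter flags inhibition.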
Shiga inhibitor: A qHTS for Small Molecule Inhibitors of Shiga Toxin; Vero cells, Shiga toxin protein synthesis inhibition reporter; inhibition, % at 38.7 µM; actives 9.2% (n = 290,000); in the data active = inhibition mostly above about 28%, no sharp cut-off; inactive = mostly below about 43%; also: 0% is about no effect
AMA1 RON2 block: qHTS for Inhibitors of AMA1-RON; Towards Development of Antimalarial Drug Lead: Primary Screen; AlphaScreen AMA1-biotinylated RON2 peptide binding; Plasmodium falciparum AMA1 (3D7) - RON2 peptide interaction; Potency, µM (doses to about 58.2 µM), for inactives: at the highest dose activity change, negative = inhibition, most hits filed as inhibitors; actives 0.2% (n = 360,000);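 also: potency is read from the fitted curve at half-maximal effect; 0% = vehicle wells and -100% = peptide control; nearly all actives have a fitted effect of over 45% in size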
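AMA1 (3D7) with his tag at 25 nM final met compounds first, then biotinylated RON2 peptide at 25 nM; detection used donor plus acceptor beads, 10 µg/mL apiece, read by AlphaScreen after 30 min at room temperature.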
Numbers without * were called inactive. Unless noted, calls follow the shape of the dose curve; as a rule, active = well fitted curve in the direction sought with a large enough effect; inconclusive = small, poorly fitted or top-dose-only effect, or another doubt; inactive = no such curve, though single readings can be large; an effect the other way counts as inactive or inconclusive.

How did COCCN1Cc2cccc(C(=O)NCCc3ccccc3)c2C1=O do in these assays?
Pf growth 48h: -8%; CHX counter: -1; HCV inh: -10%; Pf growth 96h: 14%; Shiga inhibitor: -3; AMA1 RON2 block: -2%

What do the screens show for `Cc1nn(-c2ccccc2)c(N)c1N=Nc1cccnc1`?
Pf growth 48h: 82%; CHX counter: 41*; HCV inh: -10%; Pf growth 96h: 120%; Shiga inhibitor: 61*; AMA1 RON2 block: 19%

How did COc1ccc(NC(=O)c2cc(C3CCCCN3S(C)(=O)=O)on2)c(C)c1 (stereo not drawn) do in these assays?
AMA1 RON2 block: 11%

Results for O=S(=O)(O)CCCS(=O)(=O)O ?
Pf growth 48h: -9%; Pf growth 96h: 5%

How did CC(=O)c1ccc(S(=O)(=O)N2CCN(c3ccnc4cc(Cl)ccc34)CC2)cc1 do in these assays?
AMA1 RON2 block: -3%

What do the screens show for `O=C(CNc1cc(S(=O)(=O)N2CCCC2)ccc1OCC(F)(F)F)Nc1ccc(SC(F)F)cc1`?
Pf growth 48h: inconclusive; CHX counter: 21*; HCV inh: inconclusive; Pf growth 96h: inconclusive; Shiga inhibitor: 53; AMA1 RON2 block: -8%

Results for CC(C)C[C@H]1CN(CCCC[C@H]2CNC(=O)C(=O)N2CC2CCCCC2)C(=O)C(=O)N1CC1CCCCC1 ?
AMA1 RON2 block: 40%

How did COc1cc2c(cc1NC(=O)C(c1ccccc1)c1ccccc1)CCCC2 do in these assays?
CHX counter: 19; HCV inh: -28%; Pf growth 96h: inconclusive; Shiga inhibitor: 29; AMA1 RON2 block: 0%

Results for C=CCNC(=S)Nc1cccc(N)c1 ?
Pf growth 48h: 13%; CHX counter: -1; HCV inh: inconclusive; Pf growth 96h: -16%; Shiga inhibitor: 5; AMA1 RON2 block: 39%

What do the screens show for `O=C(NCCc1c[nH]c2ccccc12)C(=O)NCC1OCCCN1S(=O)(=O)c1cc(F)ccc1F` (stereo not drawn)?
Pf growth 48h: 13µM*; CHX counter: -2; HCV inh: -20%; Pf growth 96h: 3.3µM*; Shiga inhibitor: 3; AMA1 RON2 block: -4%

What do the screens show for `O=C(COC(=O)c1ccccc1)NC1CCCC1`?
Pf growth 48h: 97%; CHX counter: 84*; HCV inh: 11%; Pf growth 96h: 88%; Shiga inhibitor: 109*; AMA1 RON2 block: -3%

How did COc1ccc(NC(=O)C[C@H]2C(=O)N(Cc3ccccc3)C[C@@H]2C)cc1 do in these assays?
AMA1 RON2 block: -7%

Results for Cc1cc(NC(=O)COc2ccccc2C)no1 ?
Pf growth 48h: 175%; CHX counter: 46*; HCV inh: 20%; Pf growth 96h: -27%; Shiga inhibitor: 110*; AMA1 RON2 block: 11%

What do the screens show for `Nc1nc(-c2ccc3c(c2)OCCO3)cs1`?
Pf growth 48h: 100%; CHX counter: 50*; HCV inh: inconclusive; Shiga inhibitor: 79*; AMA1 RON2 block: -4%

Results for Cc1c(N=N/C(C(=O)Nc2ccccc2)=C(/O)c2ccccc2)c(=O)n(-c2ccccc2)n1C ?
Pf growth 48h: inconclusive; CHX counter: 11; HCV inh: -28%; Pf growth 96h: 3.7µM*; Shiga inhibitor: -2; AMA1 RON2 block: 51%

What do the screens show for `CC[C@H]1C(c2ccccc2)=NN(c2ccccc2)[C@@H]1CO`?
CHX counter: 3; Shiga inhibitor: inactive

How did OC(c1cccc(Cl)c1)c1ncc(-c2cccc(C(F)(F)F)c2)[nH]1 (stereo not drawn) do in these assays?
AMA1 RON2 block: -6%

How did COc1ccc(-c2sc3ccccc3c2-c2ccc(O)cc2)cc1 do in these assays?
HCV inh: inconclusive; AMA1 RON2 block: 5%

How did COc1ccccc1NC(=O)CSc1nc(N)cc(N)n1 do in these assays?
Pf growth 48h: 2%; CHX counter: -1; HCV inh: -1%; Pf growth 96h: -14%; Shiga inhibitor: -5; AMA1 RON2 block: 4%

Results for COc1ccc([C@]2(C(C)C)ON(c3ccccc3C(F)(F)F)C2=O)cc1 ?
Pf growth 48h: 1µM*; HCV inh: inconclusive; Pf growth 96h: 2.1µM*; AMA1 RON2 block: 23%

What do the screens show for `O=C(Nc1nccs1)c1ccc(N2C(=O)C3CCCCC3C2=O)cc1` (stereo not drawn)?
Pf growth 48h: 26%; CHX counter: 37*; HCV inh: -8%; Pf growth 96h: inconclusive; Shiga inhibitor: 70*; AMA1 RON2 block: 2%

What do the screens show for `Cc1ccc(NC(=O)C2CCN(S(=O)(=O)c3ccc4c(c3)CCCC(=O)N4)CC2)c(Br)c1`?
Pf growth 48h: -13%; CHX counter: -4; HCV inh: 5%; Pf growth 96h: -21%; Shiga inhibitor: -6; AMA1 RON2 block: 27%

How did COC(=O)c1oc2ccc(OC)cc2c1N do in these assays?
Pf growth 48h: 110%; CHX counter: 28*; HCV inh: inconclusive; Pf growth 96h: 44%; Shiga inhibitor: 63*; AMA1 RON2 block: 0%

How did Cc1ccc2cc(C)c(N3CCN(c4ccccn4)CC3)nc2c1 do in these assays?
Pf growth 48h: -9%; CHX counter: 28; HCV inh: inconclusive; Shiga inhibitor: 51*; AMA1 RON2 block: -1%

How did O=C(/C=C/c1ccccc1)Nc1cccc(C(=O)O)c1 do in these assays?
Pf growth 48h: 0.26µM*; CHX counter: 35*; HCV inh: -1%; Pf growth 96h: inconclusive; Shiga inhibitor: 24*; AMA1 RON2 block: 8%

How did C#CCOc1ccc(C2C3=C(CC(C)(C)CC3=O)N(CC(=O)O)C3=C2C(=O)CC(C)(C)C3)cc1OC do in these assays?
Pf growth 48h: -2%; CHX counter: -1; HCV inh: 1%; Pf growth 96h: inconclusive; Shiga inhibitor: 13; AMA1 RON2 block: 0%

Results for c1ccc(C[n+]2cccc3c4ccccc4ccc32)cc1 ?
Pf growth 48h: 0.074µM*; CHX counter: -1; HCV inh: inconclusive; Pf growth 96h: 11%; Shiga inhibitor: -5; AMA1 RON2 block: 11%
